Results from PubChem BioAssay (EPA / NIEHS).
Active and inactive are the calls of the source. The calls were made as follows: active = hit-call score of the fitted dose curve at least 0.9, where 1 is the maximum; inactive = score below 0.9.

How the values were obtained:
[1] = read-out: urokinase plasminogen activator (uPA), PLAU (gene 5328); assay: BSK_KF3CT_uPA: BioMAP Diversity Plus: KF3CT Assay for urokinase plasminogen activator (uPA) Biomarker Activity (AID 2283075); conditions: primary human keratinocytes with fibroblasts; actives raise or lower the signal
Outline: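 ELISA read-out of uPA 24 h after dosing human skin keratinocytes co-cultured with foreskin fibroblasts. Signal change fitted both ways relative to DMSO; sulforhodamine B on parallel cultures marks overt cytotoxicity.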

[2] = read-out: E-selectin (Homo sapiens) (UniProt P16581); assay: BSK_LPS_Eselectin: BioMAP Diversity Plus: LPS Assay for Eselectin Biomarker Activity (AID 2283077); conditions: primary human HUVEC with PBMC; actives raise or lower the signal
Outline: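 Human umbilical vein endothelial cells co-cultured with PBMC under LPS stimulation; cell-surface E-selectin measured by ELISA 24 h after dosing. Change in either direction versus DMSO, with SRB total-protein staining in parallel cultures for cytotoxicity.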

[3] = read-out: Interleukin-8 (IL8), CXCL8 (gene 3576); assay: BSK_LPS_IL8: BioMAP Diversity Plus: LPS Assay for Interleukin-8 (IL8) Biomarker Activity (AID 2283078); conditions: primary human HUVEC with PBMC; actives raise or lower the signal
Outline: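 Human umbilical vein endothelial cells co-cultured with PBMC, LPS-stimulated, exposed to compound for 24 h. IL-8 quantified by ELISA; fitted in both directions against DMSO, with SRB total-protein staining of parallel cultures for cytotoxicity.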

[4] = BSK_LPS_SRB: Viability Assessment in the BioMAP Diversity Plus: LPS Assay (AID 2283079); conditions: primary human HUVEC with PBMC;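 also: total protein by sulforhodamine B absorbance as a cytotoxicity measure; measured one day after compound addition; fitted in both directions against DMSO so loss or gain of signal counts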
Outline: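 Co-culture of human umbilical vein endothelial cells and PBMC, read 24 h after dosing. Total protein by 0.1% SRB staining after 10% TCA fixation, absorbance at 560 nm; bidirectional fit against DMSO.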

[5] = read-out: Interleukin-1 alpha (IL1a), IL1A (gene 3552); assay: BSK_LPS_IL1a: BioMAP Diversity Plus: LPS Assay for Interleukin-1 alpha (IL1a) Biomarker Activity (AID 2283080); conditions: primary human HUVEC with PBMC; actives raise or lower the signal
Outline: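 Human umbilical vein endothelial cells co-cultured with PBMC and stimulated with LPS; IL-1a measured by ELISA 24 h after dosing. Bidirectional fitting against DMSO; cytotoxicity checked by SRB staining in parallel cultures.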

[6] = read-out: Monocyte Chemoattractant Protein-1 (MCP1), CCL2 (gene 6347); assay: BSK_LPS_MCP1: BioMAP Diversity Plus: LPS Assay for Monocyte Chemoattractant Protein-1 (MCP1) Biomarker Activity (AID 2283081); conditions: primary human HUVEC with PBMC; actives raise or lower the signal;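 as to AC50: secreted MCP-1 protein quantified by ELISA in culture supernatant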
Outline: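 Human umbilical vein endothelial cells co-cultured with PBMC, LPS-stimulated; secreted MCP-1 measured by ELISA 24 h after compound addition. Bidirectional curve fitting against DMSO baseline; SRB total-protein staining in parallel cultures for cytotoxicity.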

[7] = BSK_LPS_PGE2: BioMAP Diversity Plus: LPS Assay for Prostaglandin E2 (PGE2) Biomarker Activity (AID 2283082); conditions: primary human HUVEC with PBMC; actives raise or lower the signal;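 as to AC50: secreted prostaglandin E2 measured by ELISA in LPS-stimulated co-culture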
Outline: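 PGE2 release measured by ELISA in an LPS-activated co-culture of human umbilical vein endothelial cells and peripheral blood mononuclear cells, read at 24 h post-dosing. DMSO served as baseline for bidirectional curve fitting.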

[8] = read-out: Macrophage colony-stimulating factor (MCSF), CSF1 (gene 1435); assay: BSK_LPS_MCSF: BioMAP Diversity Plus: LPS Assay for Macrophage colony-stimulating factor (MCSF) Biomarker Activity (AID 2283083); conditions: primary human HUVEC with PBMC; actives raise or lower the signal
Outline: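 HUVEC–PBMC co-culture, M-CSF measured by ELISA 24 h after chemical dosing. Fitted in both directions relative to DMSO as negative control; overt cytotoxicity assessed by SRB total-protein staining in parallel cultures.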

[9] = read-out: Tissue Factor, F3 (gene 2152); assay: BSK_LPS_TissueFactor: BioMAP Diversity Plus: LPS Assay for Tissue Factor Biomarker Activity (AID 2283084); conditions: primary human HUVEC with PBMC; actives raise or lower the signal
Outline: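 Human umbilical vein endothelial cells co-cultured with PBMC were dosed with compound. Cell-surface CD142 was measured by ELISA 24 h later. Activity was fitted bidirectionally against DMSO, with SRB total-protein staining in parallel cultures for cytotoxicity.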

[10] = read-out: Tumor necrosis factor (Homo sapiens) (UniProt P01375); assay: BSK_LPS_TNFa: BioMAP Diversity Plus: LPS Assay for Tumour Necrosis Factor alpha (TNFa) Biomarker Activity (AID 2283085); conditions: primary human HUVEC with PBMC; actives raise or lower the signal;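 as to AC50: TNFa protein level quantified by ELISA in the co-culture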
Outline: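 TNFa was quantified by ELISA in LPS-activated co-cultures of human endothelial cells and PBMC, 24 h post-dosing. Both increases and decreases versus DMSO were fitted.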

[11] = read-out: Vascular cell adhesion molecule 1 (VCAM1), VCAM1 (gene 7412); assay: BSK_LPS_VCAM1: BioMAP Diversity Plus: LPS Assay for Vascular cell adhesion molecule 1 (VCAM1) Biomarker Activity (AID 2283086); conditions: primary human HUVEC with PBMC; actives raise or lower the signal
Outline: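 VCAM-1 quantified by ELISA in an LPS-activated co-culture of human endothelial cells and peripheral blood mononuclear cells, read 24 h post-treatment. Fitted in both directions versus DMSO; parallel SRB staining flags overt cytotoxicity.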

CD38, CD38 (gene 952) = assay: BSK_SAg_CD38: BioMAP Diversity Plus: SAg Assay for CD38 Biomarker Activity (AID 2283087); conditions: primary human HUVEC with PBMC; actives raise or lower the signal
Outline: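 CD38 quantified by ELISA (fluorescence) in a superantigen-activated endothelial cell–PBMC co-culture at 24 h post-dose. Activity fitted in both directions relative to DMSO; parallel SRB and Alamar Blue cytotoxicity read-outs.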

CD40, CD40 (gene 958) = assay: BSK_SAg_CD40: BioMAP Diversity Plus: SAg Assay for CD40 Biomarker Activity (AID 2283088); conditions: primary human HUVEC with PBMC; actives raise or lower the signal
Outline: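 HUVEC plus PBMC co-culture, superantigen-activated, with CD40 read by ELISA 24 h after dosing. Curves fitted in both directions against DMSO. Overt cytotoxicity checked by parallel SRB total-protein staining.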

CD69, CD69 (gene 969) = assay: BSK_SAg_CD69: BioMAP Diversity Plus: SAg Assay for CD69 Biomarker Activity (AID 2283089); conditions: primary human HUVEC with PBMC; actives raise or lower the signal;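 as to AC50: cell surface CD69 protein quantified by ELISA with fluorescence detection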
Outline: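 Primary human vascular co-culture (umbilical vein endothelium with peripheral blood mononuclear cells) exposed to test chemical for 24 h. CD69 levels quantified by fluorescence ELISA; DMSO served as negative control for bidirectional fitting.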

[12] = read-out: Monocyte Chemoattractant Protein-1 (MCP1), CCL2 (gene 6347); assay: BSK_SAg_MCP1: BioMAP Diversity Plus: SAg Assay for Monocyte Chemoattractant Protein-1 (MCP1) Biomarker Activity (AID 2283090); conditions: primary human HUVEC with PBMC; actives raise or lower the signal
Outline: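 Values derive from bidirectional fitting of ELISA-measured MCP1 against DMSO controls. Readings were taken 24 h after dosing human vascular endothelial cells co-cultured with peripheral blood mononuclear cells under superantigen stimulation.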

[13] = read-out: E-selectin (Homo sapiens) (UniProt P16581); assay: BSK_SAg_Eselectin: BioMAP Diversity Plus: SAg Assay for Eselectin Biomarker Activity (AID 2283091); conditions: primary human HUVEC with PBMC; actives raise or lower the signal
Outline: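 Human umbilical vein endothelial cells co-cultured with peripheral blood mononuclear cells, SAg system. E-selectin is measured by ELISA 24 h after dosing and fitted bidirectionally against DMSO. Cytotoxicity is checked by SRB staining of parallel cultures.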

[14] = read-out: Monokine induced gamma interferon (MIG), CXCL9 (gene 4283); assay: BSK_SAg_MIG: BioMAP Diversity Plus: SAg Assay for Monokine induced gamma interferon (MIG) Biomarker Activity (AID 2283092); conditions: primary human HUVEC with PBMC; actives raise or lower the signal
Outline: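 Endothelial cells and PBMC were co-cultured, exposed to test chemicals, and sampled 24 h later. MIG was measured by ELISA, and responses were fitted in both directions relative to DMSO.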

[15] = read-out: Interleukin-8 (IL8), CXCL8 (gene 3576); assay: BSK_SAg_IL8: BioMAP Diversity Plus: SAg Assay for Interleukin-8 (IL8) Biomarker Activity (AID 2283094); conditions: primary human HUVEC with PBMC; actives raise or lower the signal
Outline: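 ELISA readout of IL-8 from a superantigen-activated endothelial/PBMC primary human co-culture, taken 24 h post-dosing and fitted in both directions against DMSO; parallel SRB total-protein staining flags overt cytotoxicity.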

[16] = BSK_SAg_PBMCCytotoxicity: PBMC Cytotoxicity Assessment in the BioMAP Diversity Plus: SAg Assay (AID 2283093); conditions: primary human HUVEC with PBMC;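 also: PBMC viability measured as Alamar Blue reduction fluorescence at 546/580 nm; fitted both ways against DMSO so a hit may be loss or gain of signal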;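 as to AC50: PBMC superantigen activated with SEB plus TSST-1 one hour after compound addition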
Outline: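 Alamar Blue reduction (6 h, ex/em 546/580 nm) read after 90 h culture of PBMC pre-dosed 1 h then stimulated with SEB plus TSST-1, 20 ng/mL each. Gain or loss of signal fitted relative to DMSO.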

Measured: AC50

Sequence of E-selectin (Homo sapiens) (P16581 whole entry, looked up): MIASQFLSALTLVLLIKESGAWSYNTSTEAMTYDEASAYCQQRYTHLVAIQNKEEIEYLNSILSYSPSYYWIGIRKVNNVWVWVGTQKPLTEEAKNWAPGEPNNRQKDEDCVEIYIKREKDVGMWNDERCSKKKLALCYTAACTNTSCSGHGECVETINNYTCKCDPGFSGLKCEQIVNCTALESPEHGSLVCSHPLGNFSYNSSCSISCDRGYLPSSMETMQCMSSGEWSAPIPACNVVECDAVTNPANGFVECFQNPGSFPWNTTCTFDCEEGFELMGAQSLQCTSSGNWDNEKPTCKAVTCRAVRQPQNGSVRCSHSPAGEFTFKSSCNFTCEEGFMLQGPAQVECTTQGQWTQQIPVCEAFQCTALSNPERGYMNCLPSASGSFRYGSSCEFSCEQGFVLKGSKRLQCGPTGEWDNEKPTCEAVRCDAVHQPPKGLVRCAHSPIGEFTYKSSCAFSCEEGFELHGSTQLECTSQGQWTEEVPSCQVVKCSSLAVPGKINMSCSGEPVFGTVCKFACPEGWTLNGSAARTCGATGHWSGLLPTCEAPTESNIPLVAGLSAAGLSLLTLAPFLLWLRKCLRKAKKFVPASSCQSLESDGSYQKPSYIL
Sequence of Tumor necrosis factor (Homo sapiens) (P01375 whole entry, looked up): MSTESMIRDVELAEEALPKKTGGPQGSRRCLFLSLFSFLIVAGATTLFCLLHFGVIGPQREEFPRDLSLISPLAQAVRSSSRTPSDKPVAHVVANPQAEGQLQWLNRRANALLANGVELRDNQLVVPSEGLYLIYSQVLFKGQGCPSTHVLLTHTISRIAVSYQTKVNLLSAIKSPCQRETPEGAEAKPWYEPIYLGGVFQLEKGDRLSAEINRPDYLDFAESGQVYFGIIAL

Cc1ccc(N)cc1O
active: [7] 4.87 µM | [13] 6.15 µM
inactive: [1] | [2] | [3] | [4] | [5] | [6] | [8] | [9] | [10] | [11] | CD38, CD38 (gene 952) | CD40, CD40 (gene 958) | CD69, CD69 (gene 969) | [12] | [14] | [15]

CCC(C)(C)C(=O)O[C@H]1C[C@@H](C)C=C2C=C[C@H](C)[C@H](CC[C@@H]3C[C@@H](O)CC(=O)O3)[C@H]21
active: [1] 31.2 µM | [2] 0.168 µM | [4] 4.75 µM | [5] 1.28 µM | [6] 30.5 µM | [8] 35 µM | [10] 0.363 µM | [11] 25.4 µM | CD40, CD40 (gene 958) 3.99 µM | [12] 20 µM | [13] 0.149 µM | [16] 25.1 µM | [15] 0.149 µM
inactive: [3] | [7] | [9] | [14]

CC(C)=CCC/C(C)=C\CO
inactive: [1] | [2] | [3] | [4] | [5] | [6] | [7] | [8] | [9] | [10] | CD40, CD40 (gene 958) | CD69, CD69 (gene 969) | [12] | [13] | [14] | [16] | [15]

O=C(O)c1cccc(Oc2ccccc2)c1
inactive: [1] | [2] | [3] | [4] | [5] | [6] | [7] | [8] | [9] | [10] | [11] | CD40, CD40 (gene 958) | CD69, CD69 (gene 969) | [12] | [13] | [14] | [16] | [15]

CC(=O)OC[C@H]1O[C@@](COC(C)=O)(O[C@H]2O[C@H](COC(C)=O)[C@@H](OC(C)=O)[C@H](OC(C)=O)[C@H]2OC(C)=O)[C@@H](OC(C)=O)[C@@H]1OC(C)=O
inactive: [1] | [2] | [3] | [4] | [5] | [6] | [7] | [8] | [9] | [10] | [11] | CD40, CD40 (gene 958) | CD69, CD69 (gene 969) | [12] | [13] | [14] | [16] | [15]

CCCCCCc1ccc(O)cc1O
inactive: [9]
active: [1] 31.6 µM | [2] 31.8 µM | [3] 29.6 µM | [4] 28.5 µM | [5] 26.6 µM | [6] 30.2 µM | [7] 1.38 µM | [10] 32.6 µM | [11] 32 µM | CD38, CD38 (gene 952) 33 µM | CD40, CD40 (gene 958) 30.6 µM | [12] 27.6 µM | [13] 33.6 µM | [14] 36.8 µM | [16] 33.1 µM | [15] 24.4 µM

O=C(OC[C@H]1O[C@@H](OC(=O)c2cc(O)c(O)c(OC(=O)c3cc(O)c(O)c(O)c3)c2)[C@H](OC(=O)c2cc(O)c(O)c(OC(=O)c3cc(O)c(O)c(O)c3)c2)[C@@H](OC(=O)c2cc(O)c(O)c(OC(=O)c3cc(O)c(O)c(O)c3)c2)[C@@H]1OC(=O)c1cc(O)c(O)c(OC(=O)c2cc(O)c(O)c(O)c2)c1)c1cc(O)c(O)c(OC(=O)c2cc(O)c(O)c(O)c2)c1
inactive: [2] | [3] | [5] | [7] | [8] | [10] | [14]
active: [1] 1.08 µM | [4] 10 µM | [6] 11 µM | [11] 6.1 µM | CD38, CD38 (gene 952) 9.88 µM | CD40, CD40 (gene 958) 8.21 µM | CD69, CD69 (gene 969) 6.1 µM | [12] 6.1 µM | [13] 6.1 µM | [15] 10.2 µM

C1N2CN3CN1CN(C2)C3
inactive: [1] | [2] | [3] | [4] | [5] | [6] | [7] | [8] | [9] | [10] | [11] | CD40, CD40 (gene 958) | CD69, CD69 (gene 969) | [12] | [13] | [14] | [15]

CCCCCCCCCCCCCCCO
active: [3] 31.1 µM | [4] 31.7 µM | [5] 31.9 µM | [8] 31 µM | [10] 3.97 µM | [11] 32.4 µM | CD38, CD38 (gene 952) 32.6 µM | CD40, CD40 (gene 958) 37.3 µM | CD69, CD69 (gene 969) 31.7 µM | [12] 33.3 µM | [13] 33.5 µM | [15] 28.6 µM
inactive: [1] | [2] | [6] | [7] | [9] | [14]

O=C(CCCCCCCCc1cccnc1)N1CCC(C=C(c2ccccc2)c2ccccc2)CC1
active: [1] 15.7 µM | [2] 14.4 µM | [3] 12 µM | [4] 11.7 µM | [5] 9.81 µM | [6] 10.1 µM | [8] 11.4 µM | [9] 14.6 µM | [11] 15 µM | CD40, CD40 (gene 958) 8.35 µM | CD69, CD69 (gene 969) 8.49 µM | [12] 7.42 µM | [13] 7.71 µM | [14] 8.63 µM | [15] 6.46 µM
inactive: [7]
